Assay outcomes: PubChem, several laboratories
The list is not random: actives were taken first. Their share in the collection is about 4.7%.
PABP1 MLLE inh: inhibitors of PABP1 MLLE–PAM2 peptide binding, primary screen, biochemical, fluorescence polarization, FITC-PAM2, GST-MLLE; hit rate 0.36% among 360,000; inhibition, % at 20 µM; Polyadenylate-binding protein 1 (Homo sapiens), P11940; in the data active means inhibition above about 35%, passing the limit was not always enough
PABP polyA inh: PABP poly(A) RNA binding inhibitors, primary screen, biochemical, fluorescence polarization, uHTS | Polyadenylate-binding protein 1 (Homo sapiens), P11940 | inhibition, % at 35 µM | hit rate 1% among 290,000 | AID 2014, 2009;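 further: calls also rest on retests at 20 µM and on dose response follow-up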
ALR inh: inhibitors of human ALR sulfhydryl oxidase, primary screen, biochemical, H2O2 detection, HRP-luminol luminescence, single point. inhibition, % (test concentration not listed). hit rate 3.8% among 290,000. purified ALR, DTT oxidation. FAD-linked sulfhydryl oxidase ALR (Homo sapiens), P55789;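 active means mean replicate inhibition above about 79%, with every replicate also reaching it, limit read from the data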
Efflux pump mplx: inhibitors of Candida efflux pumps in yeast, primary screen, S. cerevisiae, Nile Red, multiplex; inhibition, % at 10 µM; S. cerevisiae Candida pump triplex; hit rate 0.44% among 330,000;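 active means plate passing quality check with inhibition over a set limit, or well fluorescence over plate mean plus 4 SD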;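 further: Nile Red retained in pooled yeast measured as flow cytometry median fluorescence; higher means more Nile Red kept so more efflux inhibition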
SUMO HTRF inh: inhibitors of in vitro SUMOylation cascade, primary screen, biochemical, HTRF, uHTS. SUMO-conjugating enzyme UBC9 (Homo sapiens), P63279. HTRF SUMOylation assay, SAE1/SAE2 + UBC9. inhibition, % at 35 µM. hit rate 0.36% among 290,000; in the data active means inhibition above about 50%, passing the limit was not always enough
Target sequence (P63279 whole entry, looked up): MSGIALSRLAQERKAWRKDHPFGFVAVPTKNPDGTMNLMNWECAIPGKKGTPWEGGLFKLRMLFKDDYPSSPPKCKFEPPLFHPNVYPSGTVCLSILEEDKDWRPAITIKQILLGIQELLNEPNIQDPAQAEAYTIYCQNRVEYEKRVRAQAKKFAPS
eIF4H inh: human eIF4H binding inhibitors, primary screen, translation initiation inhibitor project, biochemical, uHTS, fluorescence polarization; Eukaryotic translation initiation factor 4H (Homo sapiens), Q15056; hit rate 0.94% among 290,000; inhibition, % at 35 µM; eIF4H fluorescence polarization binding assay;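 further: calls also rest on retests at 20 µM and on dose response follow-up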
Numbers stand for hits. Unless noted, how the calls were made is not given here.

What do the screens show for `CC1CCC(NC(=O)COC(=O)c2ccco2)CC1` (stereo not given)?
PABP1 MLLE inh: inactive; ALR inh: inactive; Efflux pump mplx: inactive

How did ON/C=N/C(=S)Nc1ncc(C(F)(F)F)cc1Cl do in these assays?
PABP1 MLLE inh: 38; PABP polyA inh: inactive; ALR inh: inactive; Efflux pump mplx: inactive; SUMO HTRF inh: inactive; eIF4H inh: inactive

Results for Cc1ccc(C(C)C)c(OCC(=O)NNC(=O)Cn2[nH]c(=O)c3ccccc3c2=O)c1 ?
PABP1 MLLE inh: inactive; ALR inh: inactive; Efflux pump mplx: inactive

How did NC(=O)CN1CCN(CCN2C(=O)c3cccc4cccc(c34)C2=O)CC1 do in these assays?
PABP1 MLLE inh: inactive; PABP polyA inh: inactive; ALR inh: inactive; Efflux pump mplx: inactive; SUMO HTRF inh: inactive; eIF4H inh: inactive

What do the screens show for `CC(C)CN(CC(C)C)C1=N/C(=C\c2ccco2)C(=O)N1c1ccccc1`?
PABP1 MLLE inh: inactive; PABP polyA inh: 53.2; ALR inh: inactive; Efflux pump mplx: inactive; SUMO HTRF inh: inactive; eIF4H inh: inactive

What do the screens show for `CC1CN(C(=O)COc2ccc3c(-c4ccccc4)cc(=O)oc3c2)CC(C)O1` (stereo not given)?
PABP1 MLLE inh: inactive; ALR inh: inactive; Efflux pump mplx: inactive

Results for CCN1C(=O)/C(=C2\Sc3ccccc3N2CC)OC1=S ?
PABP1 MLLE inh: 46; PABP polyA inh: inactive; ALR inh: inactive; Efflux pump mplx: inactive; SUMO HTRF inh: inactive; eIF4H inh: inactive

Results for CN1CCN(CCCNC(=O)c2cn(C)c3ccc(S(=O)(=O)N(C)C)cc3c2=O)CC1 ?
PABP1 MLLE inh: inactive; PABP polyA inh: inactive; ALR inh: inactive; Efflux pump mplx: inactive; SUMO HTRF inh: inactive; eIF4H inh: inactive

What do the screens show for `O=C(c1cccs1)N1CCN=C1SCc1ccc(Cl)cc1`?
PABP1 MLLE inh: inactive; PABP polyA inh: inactive; ALR inh: inconclusive; Efflux pump mplx: inactive; SUMO HTRF inh: inactive; eIF4H inh: inactive

What do the screens show for `Cc1ccccc1N1C(=O)CC(Nc2ccc3c(c2)OCO3)C1=O` (stereo not given)?
PABP1 MLLE inh: inactive; PABP polyA inh: inactive; ALR inh: 95; Efflux pump mplx: inactive; SUMO HTRF inh: inactive; eIF4H inh: inactive

Results for Cc1c(C(=O)Nc2ccc(S(N)(=O)=O)cc2)oc2ccc(Cl)cc12 ?
PABP1 MLLE inh: inactive; PABP polyA inh: inactive; ALR inh: inactive; Efflux pump mplx: inactive; SUMO HTRF inh: inactive; eIF4H inh: inactive

What do the screens show for `CCCC1NC(=O)c2cccnc2-n2c1nc1cc(F)c(F)cc1c2=O` (stereo not given)?
PABP1 MLLE inh: inactive

What do the screens show for `Cc1cccc(NC(=O)CSCC(=O)Nc2sccc2C#N)c1`?
PABP1 MLLE inh: inactive; ALR inh: 98; Efflux pump mplx: inactive

Results for Nc1nc(-c2ccccn2)nc(N)c1Cc1ccc(Cl)cc1Cl ?
PABP1 MLLE inh: inactive; PABP polyA inh: inactive; ALR inh: inactive; Efflux pump mplx: inactive; SUMO HTRF inh: inactive; eIF4H inh: 70

Results for CCC(Oc1ccccc1)C(=O)Nc1ccccc1N1CCCC1 (stereo not given) ?
PABP1 MLLE inh: inactive; PABP polyA inh: inactive; ALR inh: inactive; Efflux pump mplx: inactive; SUMO HTRF inh: inactive; eIF4H inh: inactive

How did COc1ccccc1C(=O)NCC(=O)N1CCN(c2ncccn2)CC1 do in these assays?
PABP1 MLLE inh: inactive; ALR inh: inactive; Efflux pump mplx: inactive

Results for Cc1ccc(N=C2NC(=O)/C(=C/C=C/c3ccco3)S2)cc1 ?
PABP1 MLLE inh: inactive; PABP polyA inh: 21.6; ALR inh: inactive; Efflux pump mplx: inactive; SUMO HTRF inh: inactive; eIF4H inh: 76.5

How did Cc1cc(C(=O)CSc2nc(N)cc(=O)[nH]2)ccc1F do in these assays?
PABP1 MLLE inh: inactive; PABP polyA inh: inactive; ALR inh: 90.4; Efflux pump mplx: inactive; SUMO HTRF inh: inactive; eIF4H inh: inactive

What do the screens show for `Cc1ccc(NCc2nnc(SCC(N)=O)n2CC2CCCO2)c(C)c1` (stereo not given)?
PABP1 MLLE inh: inactive; PABP polyA inh: inactive; ALR inh: 88.9; Efflux pump mplx: inactive; SUMO HTRF inh: inactive; eIF4H inh: inactive

Results for CC(=O)c1cc2c(cc1NC(=O)CN(C)S(=O)(=O)c1cccs1)OCO2 ?
PABP1 MLLE inh: inactive; ALR inh: inactive; Efflux pump mplx: inactive

What do the screens show for `O=C(COC(=O)COc1ccc(Cl)cc1Cl)NC1CCCC1`?
PABP1 MLLE inh: inactive
